In PubChem BioAssay (NCATS) one finds Potency, activity change, negative = lower viability and activity change, negative = inhibition data, which are given here for 40 compounds.

Records with an inconclusive call do not appear. Entries that show only a call come without a potency. Values without a mark were called inactive. Active and inactive are the calls of the source. Unless noted, calls follow the shape of the full dose curve.
Potency is read from the fitted curve at half-maximal effect.

System in one assay: not listed separately
Put plainly: qHTS for Inhibitors of the Functional Ribonucleoprotein Complex (vRNP) of Lymphocytic Choriomeningitis Arenaviruses (LCMV): Viability assay - alamar blue signal for LCMV Primary Screen (AID 1347085; calls by dose curve; tested in HEK293 reporter line; also: nearly all actives have a fitted effect of over 80% in size). The note with it: alamar blue viability counter-screen, LCMV vRNP screen cells; series mostly up to 57.5 µM. (In general: qHTS replaces the single test concentration by a dilution series.)
For the compound `CC1(C)O[C@H]2C[C@@H]3[C@H]4CCC5=CC(=O)C=C[C@]5(C)[C@@]4(F)[C@@H](O)C[C@]3(C)[C@]2(C(=O)CO)O1`, the Potency entry is “inactive”.

Take `O=C(O)/C=C/c1ccc2c(c1)OCO2`: the Potency result is “inactive”.

Consider `CC1(C)Oc2ccc3ccc(=O)oc3c2[C@@H](O)[C@H]1O`, for which the Potency entry is “inactive”.

`CC1(C)O[C@@H]1COc1c2ccoc2cc2oc(=O)ccc12`: the Potency result was “inactive”.

On to `COc1ccc(/C=C/C(=O)O)cc1`, for which the Potency entry was “inactive”.

On to `CC(O)CC(=O)O` (stereo not given), for which the Potency entry is “inactive”.

Regarding `O=C1CC(c2ccc(O[C@@H]3OC(CO)[C@@H](O)C(O)C3O)cc2)Oc2cc(O)ccc21` (stereo not given in full), the Potency result was “inactive”.

`Nc1nc2c(ncn2[C@@H]2O[C@H](CO)[C@@H](O)[C@@H]2O)c(=O)[nH]1`: the Potency result is “inactive”.

Take `NC(=O)[C@H]1CCCN1C(=O)[C@H](Cc1cnc[nH]1)NC(=O)[C@@H]1CCC(=O)N1`: the activity change, negative = lower viability is -0.247% [at 5.82 µM].

`COc1ccc(CCNC(=O)/C=C\c2ccccc2)cc1OC`: the Potency entry was “inactive”.

As to `CCCCCCCOC(C)=O`, the Potency entry is “inactive”.

For `CC1=CC(C/C(C)=C/COc2ccc3ccc(=O)oc3c2)OC1=O` (stereo not given), the Potency entry was “inactive”.

In the case of `C[C@]12CCC3C(CC[C@H]4C[C@@H](O)CC[C@]34C)C1C[C@@H](O)C2=O` (stereo not given in full), the Potency entry was “inactive”.

In the case of `CCCCCCCCCCCC(=O)OCC`, the Potency result was “inactive”.

Turning to `CC1=CCC(O)(C(C)C)CC1` (stereo not given), the Potency entry was “inactive”.

As to `O=C1CCC[C@H]2[C@@H]3CCCN4CCC[C@H](CN12)[C@H]34`, the Potency entry was “inactive”.

For the compound `CC(C)=CCC[C@](C)(O[C@@H]1O[C@H](CO)[C@@H](O)[C@H](O)[C@H]1O)[C@H]1CC[C@]2(C)[C@@H]1[C@H](O)C[C@@H]1[C@@]3(C)CC[C@H](O[C@@H]4O[C@H](CO)[C@@H](O)[C@H](O)[C@H]4O[C@@H]4O[C@H](CO)[C@@H](O)[C@H](O)[C@H]4O)C(C)(C)[C@@H]3[C@@H](O)C[C@]12C`, the Potency result is “inactive”.

Take `CC/C=C\CCCCCO`: the Potency result was “inactive”.

As for `CO[C@H]1C[C@H](O[C@H]2[C@H](C)O[C@@H](O[C@@H]3/C(C)=C/C[C@@H]4C[C@@H](C[C@]5(C=C[C@H](C)[C@@H](C6CCCCC6)O5)O4)OC(=O)[C@@H]4C=C(C)[C@@H](O)[C@H]5OC/C(=C\C=C\[C@@H]3C)[C@]54O)C[C@@H]2OC)O[C@@H](C)[C@@H]1O`, the Potency result is “inactive”.

For the compound `COc1cc2cc(Oc3ccc4ccc(=O)oc4c3)c(=O)oc2cc1OC(C)=O`, the Potency result is “inactive”.

Take `CC(=Cc1ccccc1)C=C1SC(=S)N(CC(=O)O)C1=O`: the Potency entry was “inactive”.

For `CC(=O)O`, the Potency result was “inactive”.

Consider `Cc1[nH]c(C=C2C(=O)Nc3ccc(S(=O)(=O)Cc4c(Cl)cccc4Cl)cc32)c(C)c1C(=O)N1CCC[C@H]1CN1CCCC1`, for which the Potency entry was “inactive”.

For the compound `COC1=C(C)C(=O)O[C@]12C(=O)C(C)=C1CCCCN3[C@H]([C@@H]4C[C@H](C)C(=O)O4)CC[C@]132`, the Potency result is “inactive”.

For `O=C(O)C=Cc1ccc(Cn2ccnc2)cc1`, the Potency result is “inactive”.

Regarding `CCCCCCCCC=O`, the Potency result is “inactive”.

As to `COc1ccc(-c2oc3ccccc3c(=O)c2O)cc1`, the Potency result was “inactive”.

Regarding `CCCCCC1C(=O)CCC1CC(=O)OC` (stereo not given), the Potency result is “inactive”.

As for `CC(C)NC(=O)NC(C)C`, the Potency result is “inactive”.

Regarding `N#CC(=C1Nc2ccccc2S1)c1ccnc(OCc2ccc(CN3CCOCC3)cc2)n1`, the Potency is 1930 nM (active).

Take `C/C=C(/C)C(=O)O[C@@H]1c2cc3c(c4c2[C@@]2(CO4)C(=O)C(OC)=C(OC)C=C2C[C@@H](C)[C@H]1C)OCO3`: the Potency result was “inactive”.

Turning to `Cc1cnc(C)c(C)n1`, the Potency result was “inactive”.

Consider `COc1cc(/C=C/c2ccccc2)cc(OC)c1`, for which the Potency entry was “inactive”.

Turning to `C/C=C(\C)C(=O)OC(C)(C)[C@H]1Cc2cc3ccc(=O)oc3cc2O1`, the Potency entry is “inactive”.

Turning to `C/C=C1/C[C@@H](C)[C@@](C)(O)C(=O)OCC2=CCN3CC[C@@H](OC1=O)[C@@H]23`, the Potency result was “inactive”.

For `CC(=O)OC[C@]1(OC(C)=O)C[C@@]23CC[C@H]4[C@@](C)(CCC[C@@]4(C)C(=O)O)[C@@H]2CC[C@@H]1C3`, the Potency result is “inactive”.

On to `CS(C)(=O)=O`, for which the Potency result was “inactive”.

Regarding `CCOc1c2ccoc2nc2c(OC)c(OC)ccc12`, the Potency result was “inactive”.

As for `CC(=O)N1CCN(c2ccc(OCc3nn(C)c(C)c3-c3cccc4c(CCCOc5cc(C)c(Cl)c(C)c5)c(C(=O)O)n(Cc5cccnc5)c34)cc2)CC1`, the Potency entry was “inactive”.

As to `CC(C)CC(=O)O`, the Potency entry is “inactive”.

A further assay deals with Nucleoprotein (Lymphocytic choriomeningitis virus (strain Armstrong)) (UniProt P09992). Put plainly: qHTS for Inhibitors of the Functional Ribonucleoprotein Complex (vRNP) of Lymphocytic Choriomeningitis Arenaviruses (LCMV): LCMV Primary Screen - GLuc reporter signal (AID 1347086). Also: nearly all actives have a fitted effect of over 70% in size. The note with it: LCMV minigenome vRNP cell assay, Gaussia luciferase reporter; series mostly up to 57.5 µM.
Chain of Nucleoprotein (Lymphocytic choriomeningitis virus (strain Armstrong)) (P09992 whole entry, looked up): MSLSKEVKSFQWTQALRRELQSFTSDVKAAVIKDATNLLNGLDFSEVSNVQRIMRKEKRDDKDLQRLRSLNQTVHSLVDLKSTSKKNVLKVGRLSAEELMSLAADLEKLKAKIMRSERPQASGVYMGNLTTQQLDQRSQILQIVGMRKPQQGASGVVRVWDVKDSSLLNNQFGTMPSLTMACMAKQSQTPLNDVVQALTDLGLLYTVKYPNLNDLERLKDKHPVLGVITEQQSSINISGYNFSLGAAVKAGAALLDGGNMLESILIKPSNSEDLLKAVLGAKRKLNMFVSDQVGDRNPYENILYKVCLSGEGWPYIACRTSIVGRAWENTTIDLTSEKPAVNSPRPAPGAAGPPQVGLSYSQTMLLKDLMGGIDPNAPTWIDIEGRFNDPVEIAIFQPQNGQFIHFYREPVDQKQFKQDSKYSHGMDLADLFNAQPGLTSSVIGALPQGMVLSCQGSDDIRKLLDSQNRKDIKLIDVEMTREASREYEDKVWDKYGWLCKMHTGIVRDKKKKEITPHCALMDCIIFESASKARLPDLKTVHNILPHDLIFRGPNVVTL
Take `CC1(C)O[C@H]2C[C@@H]3[C@H]4CCC5=CC(=O)C=C[C@]5(C)[C@@]4(F)[C@@H](O)C[C@]3(C)[C@]2(C(=O)CO)O1`: the Potency entry is “inactive”.

As for `O=C(O)/C=C/c1ccc2c(c1)OCO2`, the Potency entry is “inactive”.

`CC1(C)Oc2ccc3ccc(=O)oc3c2[C@@H](O)[C@H]1O`: the Potency result is “inactive”.

With `CC1(C)O[C@@H]1COc1c2ccoc2cc2oc(=O)ccc12`, the Potency entry was “inactive”.

Turning to `COc1ccc(/C=C/C(=O)O)cc1`, the Potency entry is “inactive”.

For `CC(O)CC(=O)O` (stereo not given), the Potency result is “inactive”.

Take `O=C1CC(c2ccc(O[C@@H]3OC(CO)[C@@H](O)C(O)C3O)cc2)Oc2cc(O)ccc21` (stereo not given in full): the Potency entry is “inactive”.

Regarding `Nc1nc2c(ncn2[C@@H]2O[C@H](CO)[C@@H](O)[C@@H]2O)c(=O)[nH]1`, the Potency result is “inactive”.

`NC(=O)[C@H]1CCCN1C(=O)[C@H](Cc1cnc[nH]1)NC(=O)[C@@H]1CCC(=O)N1`: the activity change, negative = inhibition was -2.24% [at 5.82 µM].

Consider `COc1ccc(CCNC(=O)/C=C\c2ccccc2)cc1OC`, for which the Potency entry is “inactive”.

As to `CCCCCCCOC(C)=O`, the Potency entry is “inactive”.

As to `CC1=CC(C/C(C)=C/COc2ccc3ccc(=O)oc3c2)OC1=O` (stereo not given), the Potency entry is “inactive”.

Consider `C[C@]12CCC3C(CC[C@H]4C[C@@H](O)CC[C@]34C)C1C[C@@H](O)C2=O` (stereo not given in full), for which the Potency result was “inactive”.

`CCCCCCCCCCCC(=O)OCC`: the Potency entry is “inactive”.

Turning to `CC1=CCC(O)(C(C)C)CC1` (stereo not given), the Potency entry is “inactive”.

`O=C1CCC[C@H]2[C@@H]3CCCN4CCC[C@H](CN12)[C@H]34`: the Potency result was “inactive”.

`CC(C)=CCC[C@](C)(O[C@@H]1O[C@H](CO)[C@@H](O)[C@H](O)[C@H]1O)[C@H]1CC[C@]2(C)[C@@H]1[C@H](O)C[C@@H]1[C@@]3(C)CC[C@H](O[C@@H]4O[C@H](CO)[C@@H](O)[C@H](O)[C@H]4O[C@@H]4O[C@H](CO)[C@@H](O)[C@H](O)[C@H]4O)C(C)(C)[C@@H]3[C@@H](O)C[C@]12C`: the Potency entry was “inactive”.

As for `CC/C=C\CCCCCO`, the Potency result is “inactive”.

Regarding `CO[C@H]1C[C@H](O[C@H]2[C@H](C)O[C@@H](O[C@@H]3/C(C)=C/C[C@@H]4C[C@@H](C[C@]5(C=C[C@H](C)[C@@H](C6CCCCC6)O5)O4)OC(=O)[C@@H]4C=C(C)[C@@H](O)[C@H]5OC/C(=C\C=C\[C@@H]3C)[C@]54O)C[C@@H]2OC)O[C@@H](C)[C@@H]1O`, the Potency entry was “inactive”.

As for `COc1cc2cc(Oc3ccc4ccc(=O)oc4c3)c(=O)oc2cc1OC(C)=O`, the Potency result is “inactive”.

For `CC(=Cc1ccccc1)C=C1SC(=S)N(CC(=O)O)C1=O`, the Potency result is “inactive”.

For `CC(=O)O`, the Potency result is “inactive”.

For `Cc1[nH]c(C=C2C(=O)Nc3ccc(S(=O)(=O)Cc4c(Cl)cccc4Cl)cc32)c(C)c1C(=O)N1CCC[C@H]1CN1CCCC1`, the Potency result was “inactive”.

For the compound `COC1=C(C)C(=O)O[C@]12C(=O)C(C)=C1CCCCN3[C@H]([C@@H]4C[C@H](C)C(=O)O4)CC[C@]132`, the Potency result is “inactive”.

Consider `O=C(O)C=Cc1ccc(Cn2ccnc2)cc1`, for which the Potency entry is “inactive”.

On to `CCCCCCCCC=O`, for which the Potency entry was “inactive”.

As to `COc1ccc(-c2oc3ccccc3c(=O)c2O)cc1`, the Potency result was “inactive”.

Take `CCCCCC1C(=O)CCC1CC(=O)OC` (stereo not given): the Potency result was “inactive”.

As to `CC(C)NC(=O)NC(C)C`, the Potency result is “inactive”.

For `N#CC(=C1Nc2ccccc2S1)c1ccnc(OCc2ccc(CN3CCOCC3)cc2)n1`, the Potency was 1720 nM (active).

Regarding `C/C=C(/C)C(=O)O[C@@H]1c2cc3c(c4c2[C@@]2(CO4)C(=O)C(OC)=C(OC)C=C2C[C@@H](C)[C@H]1C)OCO3`, the Potency entry was “inactive”.

For the compound `Cc1cnc(C)c(C)n1`, the Potency result is “inactive”.

For the compound `COc1cc(/C=C/c2ccccc2)cc(OC)c1`, the Potency entry was “inactive”.

Regarding `C/C=C(\C)C(=O)OC(C)(C)[C@H]1Cc2cc3ccc(=O)oc3cc2O1`, the Potency result was “inactive”.

Take `C/C=C1/C[C@@H](C)[C@@](C)(O)C(=O)OCC2=CCN3CC[C@@H](OC1=O)[C@@H]23`: the Potency entry was “inactive”.

For the compound `CC(=O)OC[C@]1(OC(C)=O)C[C@@]23CC[C@H]4[C@@](C)(CCC[C@@]4(C)C(=O)O)[C@@H]2CC[C@@H]1C3`, the Potency entry was “inactive”.

Consider `CS(C)(=O)=O`, for which the Potency entry was “inactive”.

As for `CCOc1c2ccoc2nc2c(OC)c(OC)ccc12`, the Potency entry was “inactive”.

As to `CC(=O)N1CCN(c2ccc(OCc3nn(C)c(C)c3-c3cccc4c(CCCOc5cc(C)c(Cl)c(C)c5)c(C(=O)O)n(Cc5cccnc5)c34)cc2)CC1`, the Potency entry is “inactive”.

With `CC(C)CC(=O)O`, the Potency result is “inactive”.
